Laboratory results published in PubChem BioAssay.
Inconclusive results are not listed. Calls of active or inactive are those of the source.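 The calls were made as follows, unless noted: active = GFP signal, as percent of the solvent control, above the screen mean plus 3 SD, about 149; inconclusive = no reading because the compound's own fluorescence upset strain identification; inactive = the rest.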

Legend:
[1] = yeast TOR pathway RPL19A-GFP modulators, primary screen, cell-based, S. cerevisiae, multiplex flow cytometry (AID 1862; in the data active = percent of DMSO control GFP below about 86%;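 also: lower values mimic rapamycin by blocking the RPL19A rise seen in DMSO cells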); settings: S. cerevisiae RPL19A-GFP strain, flow cytometry fluorescence, 3 h; at 10 µM; stronger effect = lower value
[2] = modulators of MEP2-GFP levels in yeast, primary screen, S. cerevisiae, multiplex flow cytometry (AID 1867;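 active = GFP response, as percent of the DMSO control, above the screen-wide mean plus 3 SD, about 139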;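 also: median GFP channel fluorescence of barcode-gated MEP2-GFP cells measured by flow cytometry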); settings: S. cerevisiae MEP2-GFP strain, 3 h, at 10 µM, stronger effect = higher value, 100% means same as DMSO wells
[3] = modulators of CIT2-GFP expression in yeast, primary screen, S. cerevisiae, GFP fusion, multiplex flow cytometry (AID 1870;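 active = percent response above a set limit, the screen-wide mean plus 3 SD, cut at about 130% in these data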;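 also: barcoded CIT2-GFP strain pooled with four other GFP strains with rapamycin as positive control; median GFP fluorescence per well over plate mean of DMSO wells so 100% = DMSO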); settings: 3 h, at 10 µM, stronger effect = higher value
[4] = modulators of LAP4-GFP expression in yeast, primary screen, S. cerevisiae, multiplex flow cytometry (AID 1873); settings: 3 h, at 10 µM, stronger effect = higher value
[5] = modulators of AGP1-GFP expression in yeast TOR pathway, primary screen, cell-based, multiplex flow cytometry, S. cerevisiae (AID 1887;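 active = GFP signal above the screen-wide mean plus 3 SD, that is over about 124.5% of the solvent control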;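 also: AGP1-GFP fusion strain of S. cerevisiae within a five-strain barcoded multiplex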); settings: 3 h, at 10 µM, stronger effect = higher value
[6] = inhibitors of CD8+ T cell-vesicle binding, pilot screen, LFA-1/ICAM-1 modulator project, MLPCN validation set, flow cytometry (AID 2523;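 active = response below a set limit, under 55% cells CD8-positive and vesicle-bound, and CD8 cells' 90th-percentile brightness under 279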;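 as to vesicle binding response: mean PE anti-B7-1 fluorescence of CD8+ cells relative to row control; 100% = QL9-loaded vesicles with DMSO vehicle in the same plate row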); settings: 2C mouse CD8+ T cells, at 7 µM, stronger effect = lower value; double positive events: measured here: CD8+/vesicle+ event percentage
[7] = target: Integrin beta-1 (Homo sapiens) + Integrin alpha-4 (Homo sapiens) (UniProt P13612+P05556); assay: inhibition of HUTS-21 binding to VLA-4, pilot screen, VLA-4 allosteric modulator project, U937 cells, HUTS-21 mAb, flow cytometry, validation set (AID 2674;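 active = inhibition above 50%, about 3 SD of the validation set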;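 also: antibody binding induced by the VLA-4 ligand LDV present at three times its Kd; 0% = LDV ligand with antibody and no compound and 100% = antibody without LDV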); settings: HUTS-21 LIBS mAb binding, at 6.7 µM, stronger effect = higher value, binding induced by LDV ligand
Integrin beta-1 (Homo sapiens) + Integrin alpha-4 (Homo sapiens), sequence (P05556 whole entry, looked up): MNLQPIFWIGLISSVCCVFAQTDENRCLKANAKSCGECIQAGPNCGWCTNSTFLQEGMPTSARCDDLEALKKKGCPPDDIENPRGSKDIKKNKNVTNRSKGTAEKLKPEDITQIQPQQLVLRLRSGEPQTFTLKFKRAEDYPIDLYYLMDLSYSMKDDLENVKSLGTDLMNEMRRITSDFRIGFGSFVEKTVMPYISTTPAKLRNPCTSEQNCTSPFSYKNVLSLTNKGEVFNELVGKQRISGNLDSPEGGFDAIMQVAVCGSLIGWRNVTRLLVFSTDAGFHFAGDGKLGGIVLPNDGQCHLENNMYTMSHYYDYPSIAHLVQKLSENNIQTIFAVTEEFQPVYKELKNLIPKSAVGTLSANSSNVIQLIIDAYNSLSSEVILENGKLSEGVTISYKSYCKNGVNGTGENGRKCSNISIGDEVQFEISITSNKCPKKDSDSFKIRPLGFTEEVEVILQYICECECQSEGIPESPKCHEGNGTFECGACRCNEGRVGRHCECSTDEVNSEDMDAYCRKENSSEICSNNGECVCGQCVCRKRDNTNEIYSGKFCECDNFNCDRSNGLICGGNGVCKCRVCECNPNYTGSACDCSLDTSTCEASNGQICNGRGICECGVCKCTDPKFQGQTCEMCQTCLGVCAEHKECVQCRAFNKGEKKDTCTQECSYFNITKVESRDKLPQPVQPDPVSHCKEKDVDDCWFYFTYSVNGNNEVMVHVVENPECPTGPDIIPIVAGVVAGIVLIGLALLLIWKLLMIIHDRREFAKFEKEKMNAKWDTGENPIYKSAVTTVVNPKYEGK
Integrin beta-1 (Homo sapiens) + Integrin alpha-4 (Homo sapiens), sequence (P13612 whole entry, looked up): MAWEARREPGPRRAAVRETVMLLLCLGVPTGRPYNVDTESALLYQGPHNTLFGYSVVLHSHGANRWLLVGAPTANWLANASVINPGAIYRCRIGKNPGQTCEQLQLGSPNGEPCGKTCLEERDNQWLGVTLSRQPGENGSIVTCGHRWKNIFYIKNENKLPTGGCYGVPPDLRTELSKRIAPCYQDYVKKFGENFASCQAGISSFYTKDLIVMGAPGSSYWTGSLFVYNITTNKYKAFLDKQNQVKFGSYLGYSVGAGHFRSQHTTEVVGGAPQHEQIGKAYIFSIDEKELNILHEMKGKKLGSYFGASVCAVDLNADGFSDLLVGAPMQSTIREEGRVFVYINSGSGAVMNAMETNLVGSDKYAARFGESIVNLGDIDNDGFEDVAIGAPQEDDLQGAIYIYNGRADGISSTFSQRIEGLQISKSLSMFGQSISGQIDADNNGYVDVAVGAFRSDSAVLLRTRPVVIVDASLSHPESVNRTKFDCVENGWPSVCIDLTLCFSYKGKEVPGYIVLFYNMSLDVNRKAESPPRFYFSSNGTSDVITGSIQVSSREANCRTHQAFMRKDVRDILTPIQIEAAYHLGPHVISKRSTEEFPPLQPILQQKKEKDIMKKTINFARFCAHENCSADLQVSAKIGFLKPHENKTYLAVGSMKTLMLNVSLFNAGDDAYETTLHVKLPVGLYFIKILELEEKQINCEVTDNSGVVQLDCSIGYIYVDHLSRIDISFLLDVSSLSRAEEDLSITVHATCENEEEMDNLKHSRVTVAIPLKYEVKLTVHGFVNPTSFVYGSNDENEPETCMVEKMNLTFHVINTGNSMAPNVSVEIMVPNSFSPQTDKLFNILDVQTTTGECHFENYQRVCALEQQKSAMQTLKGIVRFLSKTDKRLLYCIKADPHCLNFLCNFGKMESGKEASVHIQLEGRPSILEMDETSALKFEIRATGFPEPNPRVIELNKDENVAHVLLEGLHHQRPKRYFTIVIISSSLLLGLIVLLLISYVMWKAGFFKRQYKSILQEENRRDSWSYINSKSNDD

[8] = superoxide lowering in aged yeast cells, pilot screen, validation compound set (AID 2706;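 active = superoxide response below 65% of plate, a cut near 3 SD across the whole screen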;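 also: yeast exposed to compound for one week at 30 degrees C before staining; 100% = mean of all compound wells on the same plate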); settings: S. cerevisiae aging, superoxide DHE fluorescence; at 10 µM; stronger effect = lower value
[9] = target: Beta-adrenergic receptor kinase 1 (Homo sapiens) (UniProt P25098); assay: GRK2 binders displacing RNA aptamer, biochemical, validation, human GRK2, bead flow cytometry (AID 488806;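 active = aptamer binding inhibition above 30%, about 3 SD of noise from non-fluorescent compounds; inactive = inhibition at or below 30%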); settings: bead-bound GRK2, FAM-aptamer displacement, at 10 µM, stronger effect = higher value
Beta-adrenergic receptor kinase 1 (Homo sapiens), sequence (P25098 whole entry, looked up): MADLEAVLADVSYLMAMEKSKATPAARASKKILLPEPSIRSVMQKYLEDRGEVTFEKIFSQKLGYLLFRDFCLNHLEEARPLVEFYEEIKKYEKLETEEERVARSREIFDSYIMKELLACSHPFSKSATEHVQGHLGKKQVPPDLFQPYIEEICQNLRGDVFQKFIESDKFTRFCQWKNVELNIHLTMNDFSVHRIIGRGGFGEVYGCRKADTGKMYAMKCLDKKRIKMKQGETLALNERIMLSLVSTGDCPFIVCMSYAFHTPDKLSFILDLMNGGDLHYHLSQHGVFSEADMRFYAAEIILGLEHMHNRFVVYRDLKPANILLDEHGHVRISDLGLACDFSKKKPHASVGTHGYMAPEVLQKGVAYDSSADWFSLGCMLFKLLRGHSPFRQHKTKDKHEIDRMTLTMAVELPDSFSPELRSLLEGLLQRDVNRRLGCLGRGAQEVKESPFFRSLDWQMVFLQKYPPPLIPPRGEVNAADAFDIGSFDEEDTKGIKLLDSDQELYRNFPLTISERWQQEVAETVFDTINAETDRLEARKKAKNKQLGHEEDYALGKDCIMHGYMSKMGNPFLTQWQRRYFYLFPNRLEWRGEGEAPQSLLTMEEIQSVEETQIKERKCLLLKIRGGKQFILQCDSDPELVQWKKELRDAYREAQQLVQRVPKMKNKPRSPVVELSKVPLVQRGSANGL

[10] = target: Beta-2 adrenergic receptor (Homo sapiens) (UniProt P07550); assay: beta2AR agonists driving receptor internalization, pilot screen, cell-based, FAP fluorogen, flow cytometry, validation set (AID 504459;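 active = percent response above 42, roughly 3 SD of non-fluorescent test compounds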;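 also: agonist-driven loss of surface beta2AR via internalization measured by FAP dye flow cytometry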); settings: Am2.2-beta2AR cells, FAP surface receptor flow cytometry; at 10 µM; stronger effect = higher value
Beta-2 adrenergic receptor (Homo sapiens), sequence (P07550 whole entry, looked up): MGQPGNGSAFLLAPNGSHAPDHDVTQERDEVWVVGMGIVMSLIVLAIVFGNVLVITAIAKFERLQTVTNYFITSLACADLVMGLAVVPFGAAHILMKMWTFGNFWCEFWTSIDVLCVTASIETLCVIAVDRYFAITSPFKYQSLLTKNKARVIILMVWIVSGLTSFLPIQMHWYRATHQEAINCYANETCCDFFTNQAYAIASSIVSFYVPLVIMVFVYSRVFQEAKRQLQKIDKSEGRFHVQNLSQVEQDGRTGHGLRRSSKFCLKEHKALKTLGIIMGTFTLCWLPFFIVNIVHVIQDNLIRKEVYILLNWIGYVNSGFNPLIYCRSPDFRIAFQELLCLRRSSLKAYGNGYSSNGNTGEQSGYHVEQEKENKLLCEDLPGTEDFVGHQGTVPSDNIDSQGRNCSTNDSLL

[11] = target: AP-2 complex subunit beta (Homo sapiens) (UniProt P63010); assay: inhibitors of arrestin peptide binding to AP2, pilot screen, biochemical, validation set, GST-AP2 beads, flow cytometry (AID 504541;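 active = inhibition above 54%, about 3 SD of non-fluorescent compounds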;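 also: AP2 carries R879A mutation and is captured from E. coli lysate; bead-bound FITC arrestin peptide fluorescence measuring arrestin peptide binding to AP2; 0% = DMSO wells and 100% = excess unlabeled arrestin peptide control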); settings: FITC arrestin peptide, at 10 µM, stronger effect = higher value, AP2 beta2 appendage fragment, R879A mutant
AP-2 complex subunit beta (Homo sapiens), sequence (P63010 whole entry, looked up, the tested form may be a part, one chain of several): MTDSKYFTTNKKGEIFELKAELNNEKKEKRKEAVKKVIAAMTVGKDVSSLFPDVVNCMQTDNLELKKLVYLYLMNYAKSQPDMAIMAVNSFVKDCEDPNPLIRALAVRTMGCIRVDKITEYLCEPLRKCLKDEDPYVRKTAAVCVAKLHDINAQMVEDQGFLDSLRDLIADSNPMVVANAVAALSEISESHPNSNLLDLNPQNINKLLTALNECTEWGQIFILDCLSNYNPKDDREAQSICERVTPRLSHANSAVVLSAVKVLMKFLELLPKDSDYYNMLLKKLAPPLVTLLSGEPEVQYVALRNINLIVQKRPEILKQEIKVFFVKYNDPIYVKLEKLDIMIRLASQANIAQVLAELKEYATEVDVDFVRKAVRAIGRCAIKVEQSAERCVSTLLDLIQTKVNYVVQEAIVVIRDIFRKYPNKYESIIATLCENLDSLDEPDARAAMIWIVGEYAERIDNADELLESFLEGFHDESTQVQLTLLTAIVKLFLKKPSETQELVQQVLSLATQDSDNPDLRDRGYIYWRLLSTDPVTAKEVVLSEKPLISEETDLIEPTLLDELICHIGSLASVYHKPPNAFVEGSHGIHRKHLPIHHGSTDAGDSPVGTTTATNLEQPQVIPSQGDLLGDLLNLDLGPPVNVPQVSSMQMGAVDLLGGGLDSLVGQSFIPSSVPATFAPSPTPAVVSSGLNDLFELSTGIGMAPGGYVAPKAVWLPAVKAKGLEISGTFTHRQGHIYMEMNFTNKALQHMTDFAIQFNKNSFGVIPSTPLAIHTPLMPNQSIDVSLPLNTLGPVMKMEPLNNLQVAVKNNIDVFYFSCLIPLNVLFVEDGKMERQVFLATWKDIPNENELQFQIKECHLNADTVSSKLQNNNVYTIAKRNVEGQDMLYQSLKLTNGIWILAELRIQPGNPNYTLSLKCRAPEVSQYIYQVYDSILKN

[12] = yeast V-ATPase proton transport modulators, S. cerevisiae, pHLuorin, HTS validation (AID 504600; in the data active = response above about 15%;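 also: plate controls were DMSO for no effect and reference compound for full effect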); settings: S. cerevisiae pHLuorin cytosolic pH, at 10 µM, stronger effect = higher value
[13] = system: anti-desmoglein-3 scFv antibody binding to human DSG3; assay: inhibitors of anti-DSG3 scFv binding to DSG3, pilot screen, biochemical, validation compound set, bead-based, flow cytometry (AID 588368;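 active = binding below the plate cutoff, the plate median minus 3 SD, with a reading above zero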;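 also: signal is the median channel fluorescence of bead-bound GFP antibody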); settings: Protein G beads, DSG3-Fc, scFv-GFP binding, at 10 µM, stronger effect = lower value
[14] = inhibitors of fungal efflux pumps CDR1, CDR2, MDR1, pilot screen, validation compound set, multiplex, phenotypic (AID 588506;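 active = efflux inhibition above 0.42, the validation set average plus 4 SD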;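 also: Nile Red retained in cells so higher fluorescence means more efflux inhibition; 0 = negative control wells and 1 = enniatin B 25 µM full block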); settings: S. cerevisiae pump-expressing triplex, Nile Red efflux flow cytometry; at 10 µM; stronger effect = higher value; the pumps come from Candida albicans
[15] = target: ATP-binding cassette sub-family B member 6 (Homo sapiens) (UniProt Q9NP58); assay: ABCB6 transporter inhibitors, pilot screen, K562-ABCB6 cells, flow cytometry, validation set (AID 588550;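 active = inhibition above the screen-wide mean plus 3 SD, about 51%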;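 also: 0% = DMSO wells and 100% = benzethonium chloride 70 µM positive control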); settings: K562-ABCB6 porphyrin accumulation, 1 h, at 10 µM, stronger effect = higher value
ATP-binding cassette sub-family B member 6 (Homo sapiens), sequence (Q9NP58 whole entry, looked up): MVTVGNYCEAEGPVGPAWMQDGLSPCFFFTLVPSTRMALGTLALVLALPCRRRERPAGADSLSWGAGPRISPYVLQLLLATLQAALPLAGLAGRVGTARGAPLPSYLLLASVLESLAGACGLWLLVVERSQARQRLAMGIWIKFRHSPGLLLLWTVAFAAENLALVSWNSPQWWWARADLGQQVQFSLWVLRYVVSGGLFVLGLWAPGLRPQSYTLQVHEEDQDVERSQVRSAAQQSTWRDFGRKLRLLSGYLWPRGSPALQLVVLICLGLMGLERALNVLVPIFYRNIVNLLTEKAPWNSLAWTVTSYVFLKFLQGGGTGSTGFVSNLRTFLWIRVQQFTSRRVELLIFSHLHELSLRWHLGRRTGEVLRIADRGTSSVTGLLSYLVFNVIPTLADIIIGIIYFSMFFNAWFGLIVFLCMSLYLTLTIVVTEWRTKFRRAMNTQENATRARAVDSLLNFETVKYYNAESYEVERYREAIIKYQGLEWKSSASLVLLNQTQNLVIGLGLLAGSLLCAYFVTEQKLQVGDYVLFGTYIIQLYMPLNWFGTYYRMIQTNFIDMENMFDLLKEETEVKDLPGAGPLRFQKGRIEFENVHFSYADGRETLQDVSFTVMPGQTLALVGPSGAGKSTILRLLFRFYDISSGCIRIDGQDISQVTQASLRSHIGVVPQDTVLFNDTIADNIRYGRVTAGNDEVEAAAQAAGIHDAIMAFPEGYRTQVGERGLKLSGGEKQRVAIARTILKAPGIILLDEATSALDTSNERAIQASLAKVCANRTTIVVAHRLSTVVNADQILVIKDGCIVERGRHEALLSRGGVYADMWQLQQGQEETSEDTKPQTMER

[16] = promoters of myeloid differentiation in arrested cells, primary screen, cell-based, GFP/MAC1 double positive, flow cytometry, validation set (AID 588685;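 active = differentiation response of at least 50%, scaled between solvent and reference control, from cells with both markers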;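 also: compound exposure lasts four days before antibody staining and flow analysis; 0% = DMSO wells and 100% = 5 µM fulvestrant positive control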); settings: ER-HoxA9 marrow cells, stronger effect = higher value, normalized: vehicle 0, fulvestrant 100

Structure (SMILES) | percent of DMSO control GFP [1] | GFP response vs DMSO [2] | percent response of DMSO control [3] | GFP response vs DMSO [4] | GFP response, % of DMSO [5] | double positive events [6] | vesicle binding response [6] | inhibition [7] | superoxide response (% of plate) [8] | aptamer binding inhibition [9] | response [10] | inhibition [11] | response [12] | binding (% of control) [13] | efflux inhibition (fraction of control) [14] | inhibition [15] | differentiation response [16]
COc1ccc(C2C3=C(OC(C)=O)c4ccccc4C3=Nc3c2c(=O)n(C)c(=O)n3C)cc1 (stereo not drawn) | 105% (inactive) | 94.6% (inactive) | 106% (inactive) | 105% (inactive) | 103% (inactive) | 58.8% | 127% (inactive) | 1.59% (inactive) | 98.4% (inactive) | -1% (inactive) | -14.8% (inactive) | 0.59% (inactive) | -2.42% (inactive) | 102% (inactive) | -0.02 (inactive) | 4% (inactive) | -11.9% (inactive)
Cc1oc2c(O)c(O)ccc2c(=O)c1-c1ccccc1 | 87.8% (inactive) | 107% (inactive) | 106% (inactive) | 74.3% (inactive) | 90.8% (inactive) | 59.4% | 119% (inactive) | -1.3% (inactive) | 110% (inactive) | 3% (inactive) | -8.83% (inactive) | -5.67% (inactive) | -1.26% (inactive) | 107% (inactive) | 0.45 (active) | 9% (inactive) | -2.46% (inactive)
CC1(C)CC(O)(CNCc2ccc3c(c2)OCO3)CCO1 (stereo not drawn) | 103% (inactive) | 102% (inactive) | 101% (inactive) | 106% (inactive) | 105% (inactive) | 66.2% | 192% (inactive) | 15.9% (inactive) | 104% (inactive) | 1% (inactive) | -24.4% (inactive) | 44.7% (inactive) | -2.49% (inactive) | 104% (inactive) | -0.04 (inactive) | 2% (inactive) | 0.92% (inactive)
CS(=O)(=O)NCc1ccc(C(=O)NCc2ccccc2)cc1 | 98.4% (inactive) | 107% (inactive) | 100% (inactive) | 127% (inactive) | 123% (inactive) | 55.6% | 174% (inactive) | -19% (inactive) | 105% (inactive) | -8% (inactive) | -27.9% (inactive) | -12% (inactive) | 4.07% (inactive) | 98.7% (inactive) | -0.04 (inactive) | -5% (inactive) | -3.02% (inactive)
FC(F)(F)c1ccc(-c2noc(CN3CCCN(C4CCCCC4)CC3)n2)cc1 | 100% (inactive) | 105% (inactive) | 101% (inactive) | 93.3% (inactive) | 101% (inactive) | 62.5% | 5350% (inactive) | -7.72% (inactive) | 89.3% (inactive) | -12% (inactive) | -4.45% (inactive) | -10.2% (inactive) | 3.31% (inactive) | 103% (inactive) | -0.14 (inactive) | -11% (inactive) | 33.5% (inactive)
NS(=O)(=O)c1ccc(CCNC(=O)C2CCCN2C(=O)OCc2ccccc2)cc1 (stereo not drawn) | 97.2% (inactive) | 109% (inactive) | 112% (inactive) | 77.6% (inactive) | 103% (inactive) | 52.2% | 214% (inactive) | 1.61% (inactive) | 110% (inactive) | -8% (inactive) | -16.9% (inactive) | -5.77% (inactive) | 2.16% (inactive) | 104% (inactive) | 0.19 (inactive) | 11% (inactive) | 3.28% (inactive)
Cc1ccc([N+](=O)[O-])cc1NC1OC(CO)C(O)C1O (stereo not drawn) | 102% (inactive) | 105% (inactive) | 104% (inactive) | 120% (inactive) | 109% (inactive) | 56.8% | 186% (inactive) | -16.4% (inactive) | 108% (inactive) | 4% (inactive) | -23% (inactive) | 7.17% (inactive) | 2.59% (inactive) | 103% (inactive) | -0.04 (inactive) | 3% (inactive) | 2.89% (inactive)
O=C(NCCC(c1ccccc1)c1ccco1)c1cccs1 (stereo not drawn) | 97.6% (inactive) | 105% (inactive) | 91% (inactive) | 127% (inactive) | 96.5% (inactive) | 57.6% | 230% (inactive) | -5.89% (inactive) | 105% (inactive) | 0% (inactive) | -13.3% (inactive) | -6.88% (inactive) | 2.49% (inactive) | 99.7% (inactive) | -0.21 (inactive) | 11% (inactive) | -5.6% (inactive)
Cc1csc(N)n1 | 101% (inactive) | 105% (inactive) | 114% (inactive) | 86.9% (inactive) | 101% (inactive) | 69.2% | 201% (inactive) | -7.12% (inactive) | 87% (inactive) | -1% (inactive) | 4.23% (inactive) | 5.92% (inactive) | -1.8% (inactive) | 105% (inactive) | -0.31 (inactive) | 12% (inactive) | 9.01% (inactive)
